Many of the other results were omitted from the sample, so hits are more common in it than they were.
Cycloheximide cs: affects cycloheximide protein synthesis inhibition readout, counter-screen | hit rate 12% among 300,000 | cell reporter, cycloheximide protein synthesis inhibition counterscreen | max response, % | AID 2314; in the data active = max response mostly above about 13%, no sharp cut-off; inactive = mostly below about 14%; note: read at 38.3 µM for the half of the compounds with a filed dose; 0% is about no effect
FBPA Giardia inh: Giardia lamblia aldolase inhibition. A8B2U2. hit rate 0.71% among 290,000. Potency, µM (top dose mostly 59.6 µM), for the others: top-dose activity, negative = inhibition, hits mostly inhibitors. purified Giardia FBPA; note: potency is the fitted concentration of half-maximal effect; % is set by controls: 0 for no effect and ±100 for the full control effect; nearly all actives have a fitted effect of over 55% in size
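Giardia FBPA (40 nM reagent) was preincubated 10 min at RT with compound (up to 57.5 uM final), then substrate plus GAPDH/TPI/NAD/arsenate coupling system with diaphorase/resazurin was added; resorufin fluorescence (525/598 nm) was read after 20 min.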
RE007 growth inh: less growth of the S. pombe RE007 Vpr strain; hit rate 0.21% among 360,000; S. pombe RE007 Vpr strain, BacTiter-Glo ATP luminescence, 24 h; Potency, µM (top dose mostly 92.2 µM), without a hit: top-dose activity change, negative = less growth, most hits filed as inhibitors; active = well fitted falling curve with a large enough effect; inconclusive = small, poorly fitted or top-dose-only effect; inactive = no such curve, though single readings can be large or run the other way; note: potency is the fitted concentration of half-maximal effect; % is set by controls: 0 for no effect and ±100 for the full control effect; nearly all actives have a fitted effect of over 50% in size
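Fission yeast RE007 carrying one integrated HIV-1 vpr copy, seeded at OD 0.01 in PMG+AL medium with 23 nL pinned compound. Grown 24 h at 30 degrees; viability read by BacTiter-Glo luminescence after 5 min.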
Shiga toxin inh: inhibitors of Shiga toxin in Vero cells; Vero cells, Shiga toxin protein synthesis inhibition reporter; inhibition, % at 38.7 µM; hit rate 9.2% among 290,000; AID 2315; in the data active = inhibition mostly above about 28%, no sharp cut-off; inactive = mostly below about 43%; note: 0% is about no effect
Tb PYK inh: T. brucei pyruvate kinase inhibition | Q57TT1 | TbPYK enzyme, Kinase-Glo Plus ATP luminescence, 45 min | Potency, µM (highest dose often 76.8 µM), inactives show at the top dose activity, negative = inhibition, usual class: inhibitors | hit rate 0.12% among 410,000 | AID 624173; note: potency is the fitted concentration of half-maximal effect; % is set by controls: 0 for no effect and ±100 for the full control effect; nearly all actives have a fitted effect of over 50% in size
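T. brucei PYK with substrate was exposed to pin-transferred compounds across a concentration series, then started with 130 uM ADP (final). After 45 min at room temperature, Kinase-Glo Plus luminescence was read, normalized and curve-fitted.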
LmPK inh: LmPK (Leishmania mexicana) enzyme inhibition. AID 1721. Potency, µM (series often up to 57.5 µM), for the others: at the top dose activity change, negative = inhibition, usual class: inhibitors. purified LmPK, Kinase-Glo ATP luminescence, 1 h. hit rate 0.37% among 290,000; note: potency is the fitted concentration of half-maximal effect; % is set by controls: 0 for no effect and ±100 for the full control effect
Target sequence (Q27686 whole entry, looked up): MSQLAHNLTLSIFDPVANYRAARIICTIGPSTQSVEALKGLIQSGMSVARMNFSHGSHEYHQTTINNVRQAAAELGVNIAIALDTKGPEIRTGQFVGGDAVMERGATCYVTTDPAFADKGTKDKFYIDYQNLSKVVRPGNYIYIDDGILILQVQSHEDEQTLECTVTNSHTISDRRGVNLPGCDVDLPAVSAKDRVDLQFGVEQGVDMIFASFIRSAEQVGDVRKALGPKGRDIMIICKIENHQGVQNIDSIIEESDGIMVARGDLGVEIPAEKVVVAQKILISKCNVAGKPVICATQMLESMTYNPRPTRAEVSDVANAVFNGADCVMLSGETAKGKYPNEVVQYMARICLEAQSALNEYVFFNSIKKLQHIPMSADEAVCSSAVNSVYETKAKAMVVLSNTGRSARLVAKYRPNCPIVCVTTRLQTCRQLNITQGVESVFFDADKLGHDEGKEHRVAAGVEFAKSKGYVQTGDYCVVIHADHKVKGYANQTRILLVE
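Purified LmPK (0.1 nM) with 0.5 mM PEP and 0.1 mM ADP in imidazole buffer pH 7.2 with MgCl2/KCl, 1 h at room temperature. ATP formed was read by luciferase luminescence and normalized to no-enzyme and uninhibited controls.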
The depositor's hits bear a star; ? = inconclusive; · = no result shown; + = active, no number; [ ] = another dose, or the depositor's remark. Unless noted, calls come from the whole dose curve; as a rule, active = well fitted curve in the direction sought with a large enough effect; inconclusive = small, poorly fitted or top-dose-only effect, or another doubt; inactive = no such curve, though single readings can be large; an effect the other way counts as inactive or inconclusive.

SMILES | Cycloheximide cs | FBPA Giardia inh | RE007 growth inh | Shiga toxin inh | Tb PYK inh | LmPK inh
O=C(Cc1ccc(Cl)cc1)Nc1ccc(NC(=O)c2cccs2)cc1 | -5 | -2% | -2% | -4 | 2% | 3%
O=C(NC1CC1)C(=O)c1c[nH]c2ccccc12 | 19* | 2% | 4% | 100* | 1% | -2%
Cn1cc(Cl)c(C(=O)OCC(=O)Nc2ccccc2)n1 | -2 | 3% | -6% | -5 | 1% | 0%
CC1=C(C(=O)Nc2ccc(C)cc2C)C(c2cc(Br)ccc2F)n2ncc(C(=O)Nc3ccc(C)cc3)c2N1 (configuration not stated) | · | · | · | · | -3% | ·
COc1ccc(Oc2nc(-c3ccccn3)nc3ccccc23)cc1 | 48* | -7% | -16% | 56* | -1% | -1%
CCn1ccc(C(=O)Nc2ccc3c(c2)CCC3)n1 | 27 | · | -16% | 113* | 1% | -9%
CCCOc1ccc(/C(O)=C2/C(=O)C(=O)N(CCCn3ccnc3)C2c2ccco2)cc1 (configuration not stated) | 28* | 0% | 1% | 28 | -18% | -2%
Cc1ccc(-c2ccc(/C=N/NC(=O)CN3CCCC3)o2)cc1Cl | 32 | 2% | 1% | 24 | -8% | -2%
Cc1cc(=O)c2cc3nc(-c4cccnc4)oc3c(Br)c2o1 | 15* | -8% | · | 42 | · | -2%
Fc1ccc2nc(Nc3nc4c(F)cccc4s3)sc2c1 | 45* | -3% | -12% | 42* | -6% | 2%
COc1ccc(NC(=O)c2ccccc2NC(=O)c2ccccc2C(=O)O)c(OC)c1 | 11* | 16% | -15% | 53* | 1% | 0%
O=C(CSCCO)Nc1ccccc1 | 1 | 29% | 1% | -14 | 4% | 1%
COc1cccc(/C=N/Nc2nccnc2Cl)c1O | 13* | 10% | 35µM* | 34 | ? | 10µM*
O=C(Oc1c(Cl)cc(Cl)c2cccnc12)c1cccs1 | -2 | -7% | 5.6µM* | 20 | 10% | 5%
O=C(CSc1ccsc1[N+](=O)[O-])NCCc1ccc(Cl)cc1 | -1 | 4% | -24% | -1 | 1% | -3%
Cc1ccc(S(=O)(=O)NCC2(c3ccccc3)CCN(C)CC2)cc1 | -1 | 5% | 2% | -11 | 1% | 5%
Cc1ccccc1-c1nnn(CC(=O)N2CCN(C(=O)c3ccco3)CC2)n1 | · | · | -14% | · | 2% | ·
Cn1ccnc1SCC(=O)c1cc2ccccc2o1 | 45* | -19% | 0% | 117* | -23% | -11%
CC1CC(C)C(=O)C(C(O)CC2CC(=O)NC(=O)C2)C1 (configuration not stated) | · | · | · | · | 3%[157 µM] | ·
O=C(N/N=C\c1ccccc1O)c1ccccc1O | · | 12% | · | · | · | ·
COc1cc2[nH]c(=O)n(CCCC(=O)NCc3ccc(Cl)cc3)c(=O)c2cc1OC | · | · | · | · | 0% | ·
COc1ccc(-n2c(=O)cc(N3CCN(c4ccccc4)CC3)[nH]c2=O)cc1 | 60* | 2% | -13% | -12 | 6% | -2%
COc1ccc(C(=O)N2CCC3(CCCN(c4ncccn4)C3)CC2)cc1 | · | 8% | · | · | 3% | ·
COc1ccccc1CNC(=O)COC(=O)c1ccc(-n2cnnn2)cc1 | · | · | -8% | · | -13% | ·
Cc1ccc(N2CC(C(=O)N3CCCc4ccccc43)CC2=O)cc1 (configuration not stated) | 8 | 8% | -6% | 24 | 0% | 1%
SMILES | Cycloheximide cs | FBPA Giardia inh | RE007 growth inh | Shiga toxin inh | Tb PYK inh | LmPK inh
COc1ccc(/C=N\Nc2ncc(F)c(N3CCOCC3)n2)cc1OC | 39* | 1% | -3% | 73* | -1% | 8%
O=C(NCc1ccc(F)cc1)c1c(O)nc2ccccn2c1=O | · | · | · | · | -3% | ·
CCCc1cc(C(=O)N2CCCC(Cc3cccc(Cl)c3)(C(=O)OCC)C2)n(C)n1 (configuration not stated) | 18 | 11% | -7% | 65* | -2% | 9%
COc1ccc(OCc2cc(C(=O)N(C)Cc3nnc(C)o3)no2)c(Cl)c1 | 29* | -2% | 8% | 111* | 5% | 1%
CC(=O)n1cc(/C=N/NC(=O)c2ccc(Cl)cc2)c2ccccc21 | 41* | 6% | 3% | 61* | -12% | 1%
Cc1ccc2nc(SCc3nc(-c4ccc(Cl)cc4)no3)[nH]c2c1 | · | · | · | · | 4% | ·
CC(CCc1ccccc1)NC(=O)C(=O)Nc1ccccc1 (configuration not stated) | 56* | 5% | -30% | 100* | -5% | -4%
C=CCOc1ccc(C2C(C(=O)c3ccco3)=C(O)C(=O)N2Cc2cccnc2)cc1 (configuration not stated) | 18 | -2% | -15% | + | 2% | -3%
Cc1ccc(Nc2c([N+](=O)[O-])c(=O)oc3ccccc23)cc1 | -11 | -1% | -14% | -6 | 1% | 0%
O=C(NCC(c1ccc2c(c1)OCO2)N1CCN(c2ccccc2F)CC1)c1ccccc1F (configuration not stated) | · | · | · | · | 0% | ·
Cc1ccc(-n2c(C)cc(C(=O)COC(=O)c3ccc[nH]c3=O)c2C)cc1 | 40* | -1% | · | 58* | -8% | -1%
CCNC(=O)c1c(C)[nH]c(C(=O)OCC)c1C | -4 | 1% | 9% | 23 | 3% | 5%
CN1CCN(c2cnn(-c3ccccc3)c(=O)c2Br)CC1 | 29* | 4% | 2% | 53* | 1% | -1%
COc1ccccc1-c1cc(C(F)(F)F)nc(S(=O)(=O)CCCC(=O)NCc2ccc(F)cc2)n1 | 20* | 2% | -10% | -26 | -2% | 9%
C#Cc1ccc(C(=O)NCc2ccc(N3CCCC3=O)cc2)cc1 | 2 | 6% | -17% | 11 | 7% | 0%
CC(=O)Oc1ccc(/C=C2/CCc3ccccc3C2=O)cc1 | 16* | 3% | ? | 16 | ? | 14µM*
Cc1cccc(NC(=O)Nc2cc(C)cc(C)n2)c1 | 65* | -2% | 11% | 148* | 11% | 2%
O=[N+]([O-])c1ccc(F)cc1OCc1nc(-c2cccs2)no1 | 41* | -4% | 58% | 95* | -3% | -2%
COc1cc(C(=O)NCc2ccc(-c3nc4ccccc4s3)cc2)cc(OC)c1OC | 27* | 4% | 1% | 74* | 3% | 4%
CC(=O)Oc1ccc(C2(c3ccc(OC(C)=O)cc3)Oc3ccccc3NC2=O)cc1 | · | · | · | · | -5% | ·
CCCCCCCNC(=O)C1(CC2CC(c3cccc(Br)c3)=NO2)CCN(C(=O)OC(C)(C)C)CC1 (configuration not stated) | 15* | -1% | 3% | 15 | -10% | -1%
Cc1ccc(OCC(=O)Nc2ccncc2)c(C)c1 | 20* | 13% | 7% | 23 | -4% | 1%
COc1cccc(NC(=O)CSc2nnc(-c3cccc(OC)c3)o2)c1 | · | · | · | · | 2% | ·
CCOc1ccccc1NC(=O)C(CC(C)C)NS(=O)(=O)c1ccc2c(c1)CCN2C(C)=O (configuration not stated) | · | · | · | · | 3% | ·
CC(=O)N=c1sc2cc(C)ccc2n1C | 29* | 1% | -17% | 147* | -10% | 5%
O=C(/C=C/c1ccnc2ccccc12)c1cccs1 | 38* | -25% | ? | 73* | ? | ?
O=C(COc1ccccc1Cl)Nc1ccc(CN2CCOCC2)cc1 | 21* | · | 8% | 8 | 0% | -2%
CCOC(=O)Cc1cnc(NC(=O)c2ccccc2)s1 | 53* | -5% | -23% | 91* | -4% | -15%

From PubChem
